Results published in PubChem BioAssay AID687001 (Broad Institute, 2013).
Entries with a potency or affinity are not part of this list. Calls of active or inactive are those of the source.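 Rule for the calls: active = signal-lowering compounds whose fitted half-maximal concentration is at or below twice the top tested dose in every run; inconclusive = runs disagree, flat 30 to 70% inhibition, or poor curve fit; inactive = the rest.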

target: Protein S100-A4 (Homo sapiens) (UniProt P26447); test: human S100A4 peptide interaction inhibition curves – biochemical, fluorescence polarization, cherry-picked hits, dose response (AID 687001); conditions: FP, S100A4/TAMRA-myosin IIA peptide binding; series mostly up to 11 µM
Sequence (P26447 whole entry, looked up): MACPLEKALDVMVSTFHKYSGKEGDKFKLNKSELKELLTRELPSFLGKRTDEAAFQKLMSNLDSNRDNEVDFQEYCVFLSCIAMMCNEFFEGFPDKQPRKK

outcome, inactive:
C[C@H](CO)N1C[C@H](C)[C@H](CN(C)Cc2ccccc2)Oc2ccc(NS(=O)(=O)c3ccccc3)cc2CC1=O, C[C@@H]1CCCCO[C@@H](CN(C)Cc2ccc(C(=O)O)cc2)[C@H](C)CN([C@H](C)CO)C(=O)c2cc(NC(=O)CCCN(C)C)ccc2O1, CO[C@H]1CN(C)C(=O)c2ccc(NS(=O)(=O)c3ccccc3)cc2OC[C@H](C)N(Cc2cccnc2)C[C@@H]1C, CCCc1cn(CC[C@@H]2CC[C@H](NS(=O)(=O)c3ccccc3Cl)[C@@H](CO)O2)nn1, CC1NC2(C(=O)N(Cc3ccccc3)c3ccccc32)C2C(=O)N(c3ccccc3)C(=O)C12 (stereo unspecified), O=C(NCC[C@H]1CC[C@@H](NS(=O)(=O)c2ccccc2F)[C@H](CO)O1)c1ccc(F)cc1, CCCNC(=O)Nc1ccc2c(c1)OC[C@H](C)N(C(=O)C1CC1)C[C@H](C)[C@@H](OC)CN(C)C2=O, CCC(=O)N(C)C[C@H]1Oc2ncc(-c3ccc(C(=O)N(C)C)cc3)cc2C(=O)N([C@@H](C)CO)C[C@H]1C, COc1ccc(Cl)cc1Cn1c(C)c(C(=O)NCc2ccc(C#N)cc2)sc1=O, COc1ccc(C#Cc2ccc([C@H]3[C@H]4CN(S(=O)(=O)c5ccccc5)CCCCN4[C@H]3CO)cc2)cc1, Cc1cccc(-c2oc3ccc(-c4ccc5c(c4)OCO5)cc3c2-c2ccc(OC3CCCCO3)cc2)c1 (stereo unspecified), C[C@@H]1CN([C@@H](C)CO)C(=O)c2cc(NC(=O)NC3CCCCC3)ccc2O[C@@H](C)CCCCO[C@@H]1CN(C)S(=O)(=O)c1cn(C)cn1, C[C@H](CO)N1C[C@H](C)[C@H](CN(C)C)Oc2cc(C3=CCCC3)ccc2S1(=O)=O, CC(OC(=O)C1CC(=O)N(Cc2ccco2)C1)C(=O)Nc1ccc(F)cc1Cl (stereo unspecified), CCN(CC)C(=O)Cn1ccc(NC(C)=O)nc1=O, O=C1CN(C(=O)COc2c(F)c(F)cc(F)c2F)c2ccccc2N1, Cc1ccc(S(=O)(=O)N[C@H]2C=C[C@H](CC(=O)O)O[C@@H]2CO)cc1, CN(C)CC(=O)N[C@H]1CC[C@@H](CC(=O)NCc2ccc(Cl)cc2)O[C@@H]1CO, Cc1ccc(S(=O)(=O)N(C)C[C@H]2OCCCC[C@H](C)Oc3ccc(NS(=O)(=O)c4ccccc4)cc3C(=O)N([C@H](C)CO)C[C@@H]2C)cc1, CNC[C@H]1OCCCC[C@@H](C)Oc2ccc(NC(=O)C3CCCCC3)cc2C(=O)N([C@@H](C)CO)C[C@@H]1C, O=C(c1cc2c(s1)-c1ccccc1S(=O)(=O)C2)N1CCN(Cc2ccccc2)CC1, CC1CCCCC12NC(=O)N(CC(=O)OCC(=O)Nc1ccc(F)cc1[N+](=O)[O-])C2=O (stereo unspecified), Cc1cccc(S(=O)(=O)N2CC[C@@H]3[C@H](CO)Nc4ccc(C#Cc5ccc(F)cc5)cc4[C@@H]32)c1, CCCCN1C[C@H](CSC)[C@@H](CC(=O)Nc2ccc(Br)cc2)C1=O, O=C(C[C@@H]1CC[C@@H](NC(=O)CC2CC2)[C@H](CO)O1)NCc1ccc(Cl)cc1, CCOC(=O)C1=C(c2ccccc2)NC(=O)NC1c1cc(OC)c(OC)c(OC)c1 (stereo unspecified), Cc1ccc(CNc2cnccn2)s1, CCCCCC(=O)Nc1cc(S(=O)(=O)N2CCOCC2)ccc1N1CCCCC1, CCCCn1c(N)c(N(CC(C)C)C(=O)COc2cc(C)ccc2Cl)c(=O)[nH]c1=O, Cc1cc(Br)ccc1NC(=S)NC1CCCC1, COCC(=O)Nc1ccc2c(c1)[C@@H]1C[C@@H](CC(=O)N3CCOCC3)O[C@@H](CO)[C@@H]1O2, C[C@@H]1CCCCO[C@@H](CN(C)CC2CCCCC2)[C@@H](C)CN([C@H](C)CO)C(=O)c2cc(NS(=O)(=O)c3cn(C)cn3)ccc2O1, C[C@@H]1CN([C@H](C)CO)C(=O)c2cc(NC(=O)Nc3ccc(C(F)(F)F)cc3)ccc2O[C@@H]1CN(C)C(=O)Nc1ccc(C(F)(F)F)cc1, CNc1nc(-c2ccc(S(=O)(=O)N3CCCCC3)cc2)cs1, C[C@H]1CN([C@@H](C)CO)C(=O)Cc2cc(NC(=O)CCC(F)(F)F)ccc2O[C@@H]1CN(C)C, O=C(Nc1ccc(C(F)(F)F)cc1)N[C@H]1C=C[C@@H](CC(=O)N2CCCCC2)O[C@@H]1CO
